This is a sample that favours compounds with a hit; in the whole collection about 1.4% have one here.
EPAC1 antagonist = qHTS for Antagonist of cAMP-regulated guanine nucleotide exchange factor 3 (EPAC1): primary screen. 360,000 tested, 0.14% active. Rap guanine nucleotide exchange factor 3 (Homo sapiens), O95398. AID 720709, 2013. EPAC1 GEF assay, Rap1b-BODIPY-GDP exchange fluorescence. Potency, µM (highest dose often 115 µM), without a hit: at the highest dose activity change, negative = inhibition, most hits filed as inhibitors;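 further: potency means the concentration at half of the fitted maximal effect; plate controls were vehicle for no effect and positive control for full effect; nearly all actives have a fitted effect of over 50% in size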
Target sequence (O95398 whole entry, looked up): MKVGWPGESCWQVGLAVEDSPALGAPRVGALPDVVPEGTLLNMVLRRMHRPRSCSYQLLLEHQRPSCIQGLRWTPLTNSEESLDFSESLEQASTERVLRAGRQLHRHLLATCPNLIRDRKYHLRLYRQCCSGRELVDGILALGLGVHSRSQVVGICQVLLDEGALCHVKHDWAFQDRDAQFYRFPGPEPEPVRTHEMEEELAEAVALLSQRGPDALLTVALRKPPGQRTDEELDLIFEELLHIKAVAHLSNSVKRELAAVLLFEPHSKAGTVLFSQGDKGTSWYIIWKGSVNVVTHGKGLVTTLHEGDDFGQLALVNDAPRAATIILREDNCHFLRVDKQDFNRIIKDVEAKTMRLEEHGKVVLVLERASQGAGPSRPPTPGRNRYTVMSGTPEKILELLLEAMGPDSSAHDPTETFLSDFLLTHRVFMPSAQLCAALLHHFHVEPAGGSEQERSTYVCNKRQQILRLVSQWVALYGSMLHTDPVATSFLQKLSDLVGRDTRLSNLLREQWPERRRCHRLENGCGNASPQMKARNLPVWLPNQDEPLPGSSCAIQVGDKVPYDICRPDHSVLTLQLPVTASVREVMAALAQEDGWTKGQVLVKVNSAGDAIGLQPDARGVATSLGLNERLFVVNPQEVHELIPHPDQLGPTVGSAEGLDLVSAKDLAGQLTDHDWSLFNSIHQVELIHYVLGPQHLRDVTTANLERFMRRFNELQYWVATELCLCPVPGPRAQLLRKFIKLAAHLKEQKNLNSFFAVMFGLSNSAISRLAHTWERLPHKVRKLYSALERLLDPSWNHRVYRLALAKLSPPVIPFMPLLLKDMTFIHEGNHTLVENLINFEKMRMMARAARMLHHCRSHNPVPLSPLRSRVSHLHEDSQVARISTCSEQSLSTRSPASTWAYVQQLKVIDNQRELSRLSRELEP
EPAC2 agonist = qHTS for Agonist of cAMP-regulated guanine nucleotide exchange factor 4 (EPAC2): primary screen; Rap guanine nucleotide exchange factor 4 (Homo sapiens), Q8WZA2; EPAC2 activation, biochemical qHTS; response scale: 100% = 6.5 mM cAMP response; Potency, µM (top dose mostly 154 µM), for inactives: top-dose activation, hits mostly activators; 360,000 tested, 0.079% active; further: potency means the concentration at half of the fitted maximal effect; nearly all actives have a fitted effect of over 50% in size
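Compounds were titrated in qHTS against a Rap1B-BODIPY-GDP (250 nM) complex with EPAC2 (100 nM) and GDP (50 uM). BODIPY-GDP release tracked at 480/540 nm over 30 min at room temperature, normalized to 6.5 mM cAMP.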
EPAC1 ag = qHTS for Agonist of cAMP-regulated guanine nucleotide exchange factor 3 (EPAC1): primary screen; Potency, µM (titrated, usually from 154 µM), without a hit: at the highest dose activation, actives largely listed as activators; AID 720707, 2013; 360,000 tested, 0.073% active; EPAC1 agonist qHTS, biochemical assay; response scale: 100% = response to 6.5 mM cAMP; Rap guanine nucleotide exchange factor 3 (Homo sapiens), O95398; further: potency means the concentration at half of the fitted maximal effect; nearly all actives have a fitted effect of over 60% in size
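Multi-concentration qHTS readout: loss of Rap1B-bound BODIPY-GDP fluorescence driven by 100 nM EPAC1 with excess GDP (50 uM), monitored kinetically at room temperature; agonist response expressed relative to 6.5 mM cAMP.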
hERG WT inh = qHTS for Inhibitors of KCHN2 3.1: Wildtype qHTS; U2OS, BacMam KCNH2, thallium flux FluxOr; stronger effect = lower value; activity change, % at 1.84 µM; 340,000 tested, 0.37% active;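 active means maximum activity change below -70%; inconclusive means maximum activity change between -70% and -50%; inactive means maximum activity change above -50%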; further: on the % scale 0 is the no-effect control and ±100 the full control effect
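U2OS cells were transduced with wild-type KCNH2 virus (2.03 x 10^8 / mL) for 4 h at room temperature, then cultured overnight at 37 C. Thallium flux was read with FluxOr dye. Rate constants were normalized to DMSO controls.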
EPAC2 antagonist = qHTS for Antagonist of cAMP-regulated guanine nucleotide exchange factor 2 (EPAC2): primary screen. Potency, µM (series often up to 114 µM), inactives show top-dose activity, negative = inhibition, hits mostly inhibitors. Rap guanine nucleotide exchange factor 4 (Homo sapiens), Q8WZA2. EPAC2 GEF exchange of Rap1B-BODIPY-GDP, fluorescence. 360,000 tested, 0.18% active; further: potency means the concentration at half of the fitted maximal effect; on the % scale 0 is the no-effect control and ±100 the full control effect; nearly all actives have a fitted effect of over 45% in size
KCNH2 3.1 inh = qHTS for Inhibitors of KCHN2 3.1: Mutant qHTS; Potassium voltage-gated channel subfamily H member 2, brain isoform KCNH2 3.1 (human); U2OS KCNH2 3.1, thallium flux FluxOr; stronger effect = lower value; activity change, % (tested at about 1.8 µM); 340,000 tested, 0.95% active; AID 720553, 2013;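 active means maximum activity change below -70%; inconclusive means maximum activity change from -70% to -50%; inactive means maximum activity change above -50%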;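 further: thallium influx rate constant from kinetic fluorescence after stimulation buffer; on the % scale 0 is the no-effect control and ±100 the full control effect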
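U2OS cells transduced with KCNH2 3.1 mutant virus (1.77 x 10^8 /mL, 4 h), plated overnight at 37 C, loaded 45 min with FluxOr dye plus Red40 quencher. Thallium flux rate constant from kinetic reads after stimulation buffer, normalised to controls.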
* marks the source's active call; other numbers are inactive results; ? = inconclusive; . = no result shown. Unless noted, the call rests on the fitted dose curve; in most records, active means well fitted curve in the direction sought with a large enough effect; inconclusive means small, poorly fitted or top-dose-only effect, or another doubt; inactive means no such curve, though single readings can be large; an effect the other way counts as inactive or inconclusive.

SMILES	EPAC1 antagonist	EPAC2 agonist	EPAC1 ag	hERG WT inh	EPAC2 antagonist	KCNH2 3.1 inh
COc1ccc(CN2CCN(C(=O)COc3ccc4ccccc4c3)CC2)c(OC)c1	-25%	6%	2%	-24	-11%	-93*
CCOC(=O)[C@]12Cc3cc(Cl)ccc3[C@H]1N(C1CCCCC1)C(=O)c1cc(OC)ccc12	-19%	8%	-7%	.	?	.
Cn1cc(/C=C2\C(=O)NC(=O)N(c3ccccc3)C2=O)c2ccccc21	-9%	100µM*	-1%	-10	44%	13
Cc1nc2ccccc2n1C1CCN(Cc2nnnn2CCc2ccccc2)CC1	4%	-8%	-5%	-23	2%	-82*
Cc1nc2cc(C(F)(F)F)ccc2n1C1CCN(Cc2nnnn2Cc2ccc3c(c2)OCO3)CC1	-19%	4%	6%	-16	-24%	-77*
O=P(Nc1cccnc1)(Oc1ccccc1Cl)Oc1ccccc1Cl	-14%	6%	6%	-32	56µM*	-15
Cc1ccc(-c2nc(N(C)C3CCN(C)CC3)c3ccccc3n2)cc1	0%	2%	4%	-3	-2%	8
CCCNC(=O)C1(C)CCN(Cc2ccc3ccccc3c2Br)C1 (stereo unspecified)	?	13%	7%	.	-13%	.
Cc1cc(C(=O)OCC(=O)NC(=O)c2cccn2C)c2ccccc2n1	-12%	0%	6%	-14	?	7
CC(=O)C1=C(O)C2(C)c3c(O)c(C)c(O)c(C(C)=O)c3OC2CC1=O (stereo unspecified)	5%	6%	13%	12	14µM*	-5
CCOC(=O)C1(c2ccccc2)CCN(CCC(=O)Nc2ccc(OC)cc2)CC1	1%	5%	11%	56	-2%	-32
CCOc1cc2c(cc1OCC)-n1cccc1C(c1ccc(OC(F)F)cc1)NC2 (stereo unspecified)	2%	-2%	7%	-13	-19%	-82*
CCOc1cc2c(cc1OCC)-n1cccc1C(c1ccc(OC)cc1)NC2 (stereo unspecified)	-3%	16%	3%	1	5%	-13
Cc1ccc(S(=O)(=O)c2nc(-c3ccccc3Cl)oc2N(C)C2CCN(C)CC2)cc1	5%	-10%	-6%	?	-12%	-80*
O=C(Nc1ccc(Br)cc1C(=O)O)c1ccc2c(c1)C(=O)N(Cc1ccccc1)C2=O	?	0%	13%	0	0%	-1
COCCCn1c(N)c(C(=O)OCCOC)c2nc3ccccc3nc21	2%	-1%	2%	-1	-3%	7
Cc1ccc(C=C2C(Cl)=C(Cl)C(Cl)=C2Cl)cc1	?	-11%	-5%	-8	0%	-6
O=C(COc1ccc(Br)cc1)N1CCN(Cc2c[nH]c3ccccc23)CC1	-2%	-7%	-8%	-80*	0%	-72*
C[C@H]1COC2=C1C(=O)C(=O)c1c2ccc2c1CCCC2(C)C	45µM*	1%	-43%	4	7%	-2
O=c1[nH]c2ccccc2n1C1CCN(C(c2cc3ccccc3o2)c2nnnn2-c2ccc3c(c2)OCCO3)CC1 (stereo unspecified)	7%	8%	20%	.	?	.
CC(C)c1ccc(NC(=O)Nc2nc(C(N)CCc3ccccc3)cs2)cc1 (stereo unspecified)	0%	11%	-8%	.	54%	.
FC(F)(F)c1ccc2c(c1)ncn2C1CCN(Cc2nnnn2C2CCCCC2)CC1	-3%	-5%	-9%	7	-8%	?
CCOC(=O)[C@]12Cc3c(cc(OC)c(OC)c3OC)[C@H]1N(C1CCCCC1)C(=O)c1ccccc12	-13%	11%	2%	.	-14%	.
CCOC(=O)c1c(NS(=O)(=O)c2ccccc2)n(CCCOC)c2nc3ccccc3nc12	7.9µM*	23%	7%	-4	?	-2
O=C(O)Cn1cc(/C=C2\C(=O)NC(=O)N(c3ccc(Cl)cc3)C2=O)c2ccccc21	-24%	4%	5%	0	-24%	-11
SMILES	EPAC1 antagonist	EPAC2 agonist	EPAC1 ag	hERG WT inh	EPAC2 antagonist	KCNH2 3.1 inh
COc1cc(CC(=O)N2C[C@H]3C[C@@H](C2)c2cccc(=O)n2C3)cc(OC)c1OC	18%	7%	-12%	-199*	2%	1
CN1CC=C(/C=C/c2ccc(-c3ccccc3)cc2)CC1	-19%	2%	5%	8	10%	-90*
CCOP(=O)(C1=C(O)C(=O)C(C(C)(C)C)=CC1=O)c1ccccc1 (stereo unspecified)	?	-10%	1%	0	?	0
CCCC(C)C(=O)NC1CCSC1=O (stereo unspecified)	13%	11%	9%	-3	-3%	-83*
O=C1C(=O)c2ccccc2-c2ccccc21	8.9µM*	21%	-17%	4	?	-13
c1ccc(CCn2nnnc2CN2CCC(n3nnc4ccccc43)CC2)cc1	7%	3%	8%	7	2%	-17
C=C1C(=O)O[C@@H]2C[C@@H](C)[C@@H]3C=CC(=O)[C@@]3(C)[C@@H](OC(=O)CC(=O)O[C@H]3[C@@H]4C(=C)C(=O)O[C@@H]4C[C@@H](C)[C@@H]4C=CC(=O)[C@]43C)[C@H]12	40µM*	-5%	-22%	1	?	-5
CCCCCn1c(NC(=O)c2ccco2)c(C(=O)OCC)c2nc3ccccc3nc21	50µM*	6%	-15%	-12	40µM*	.
CCOC(=O)c1c(N)n(CCCOC(=O)c2ccco2)c2nc3ccccc3nc12	-15%	-11%	3%	-2	-5%	2
CCOC(=O)C1(c2ccccc2)CCN(CCC(C#N)(c2ccccc2)c2ccccc2)CC1	-7%	14%	9%	-45	1%	-88*
Cc1cccc(OP(=O)(Nc2cccnc2)Oc2cccc(C)c2)c1	-10%	12%	-20%	-9	-2%	-1
COc1ccc(/C=N\NC(=O)c2cccc(F)c2)cc1COc1ccccc1	?	7%	-2%	-11	-17%	-4
